For experiment [1], the system named is T1, BIKE.
T1 construct: gene BMP2K

In experiment [2] the test system is BMPR1A.
In experiment [3] the test system is BMPR2.
In experiment [4] the test system is BMX.
Experiment [5] has as its system T2, BRK.
T2 construct: gene PTK6

The subject of experiment [6] is BUB1.
For experiment [7], the system named is CAMK2A.
In experiment [8] the test system is CAMK2D.
Experiment [9] concerns CAMKK1.
For experiment [10], the system named is T3, CDC2L5.
T3 construct: gene CDK13

The test system of experiment [11] is CDK2.
Experiment [12] has as its system CDK4.
Experiment [13] has as its system CDK8.
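Note: kd values determined as follow-up on hits from a single-replicate KINOMEscan panel screen.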

In experiment [1], `O=S(=O)(c1ccc(-c2ccnc3[nH]ccc23)cc1)N1CCCC1` [GSK846226] registered a dissociation constant Kd of 7.2 µM. With `Cc1ccc(NC(=O)Nc2cccc(C(F)(F)F)c2)cc1` [GSK955403], the dissociation constant (Kd) in experiment [2] is > 10 µM. In the case of `O=C1NC(=O)C(N2CCc3ccccc32)=C1c1ccccc1Cl` [SB-373598], the dissociation constant (Kd) in [3] is > 10 µM. Regarding `NC(=O)c1nnc2ccccc2c1N`, in experiment [4], the Kd was > 10 µM.

For the compound `O=C(O)COc1ncnc2cc(-c3ccc4[nH]ncc4c3)sc12`, the Kd in experiment [5] is > 10 µM. On the same count and under the same terms, the figure for `Cc1c(O)cccc1Nc1ccnc2ccc(C(F)(F)F)cc12.Cl` [GW466413] is 0.19 µM. For `CN(C)CCN(C)C(=O)c1cc(-c2ccncc2)c(-c2ccc(Cl)c(O)c2)o1.Cl.Cl` [SB-710397], the equilibrium dissociation constant (Kd) in [6] came to 0.39 µM. `Cl.Oc1ccc(-c2nc(-c3ccccc3)[nH]c2-c2ccncc2)cc1` [SB-428218] returned a Kd in experiment [6] of 0.56 µM. Turning to `Cc1c(Cn2ccn3c(=O)cc(N4CCOCC4)nc23)cccc1C(F)(F)F` [GSK2289044], in experiment [7], the dissociation constant Kd was > 10 µM. As for `Cc1cc(-c2ccc3c(c2)CC[C@@H](N[C@@H](C)c2ccccc2)C3)cnc1N.Cl` [GW412617], the dissociation constant Kd in experiment [8] was > 10 µM. Consider `Cc1cccc(-c2nc(C)cc(Nc3ccncc3)n2)n1` [GSK257997], for which the equilibrium dissociation constant (Kd) in experiment [8] is > 10 µM. On to `CC(C)(C)c1ccc(C(=O)Nc2cn3cc(Cl)ccc3n2)cc1`, for which the Kd in experiment [9] was > 10 µM. For `CCn1c(-c2ccccn2)nc2cnccc21` [SB-736398], in experiment [10], the Kd is > 10 µM. For `CCCc1ccc(S(=O)(=O)NC2CCN(c3ccnc(Nc4ccc(F)cc4)n3)C2)cc1` (stereo not drawn) [GSK1379715], the Kd in [10] is > 10 µM. The compound `O=C(Nc1n[nH]c2nc(-c3nccs3)c(Br)cc12)C1CC1` [SB-742251] had a Kd in [11] of 0.35 µM.

As to `O=C(Nc1n[nH]c2nc(-c3nccs3)c(Br)cc12)C1CCCC1` [SB-742609], the results for the Kd in experiment [11] and in experiment [12] were 0.28 µM and 4.2 µM, respectively. `O=C(Nc1n[nH]c2cc(-c3cccc(F)c3F)ccc12)C1CC1` [SB-733894]: the equilibrium dissociation constant (Kd) in [13] was > 10 µM.

As a reminder, the Kd is the concentration at which binding is half-saturated.

For the origin of these results see PMC5540273 (PLoS ONE, 2017).
